Screening data: PubChem BioAssay, University of Kansas High Throughput Screening Laboratory
mHTT CaM bind: disrupts binding of mutant huntingtin to calmodulin | AID 1671202 | 190,000 tested, 3.6% active | inhibition, % at 15 µM | AlphaScreen His-mHTT/GST-CaM binding, luminescence;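 note: 0% = both proteins with DMSO and 100% = one protein alone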
Pf apPOL block: Pf-apPOL DNA polymerase inhibition; 210,000 tested, 0.25% active; Recombinant Pf-apPOL, molecular beacon fluorescence, 1.5 h; inhibition, % at 10 µM
Starred values were filed as active, the others as inactive; ! = not confirmed by another sample. Many of the other results were omitted from the sample, so hits are more common in it than they were. Cut-off read from the data, not from the text of the source: active = inhibition above about 50%; inactive = the rest.

O=C1Nc2ccccc2/C1=N\N1C(=O)C2C=CC=CC2C1=O (centres undefined) was read as mHTT CaM bind inactive.
Screening COc1cccc(C(=O)NC(c2ccc(OC)c(OC)c2)c2cc(Cl)c3cccnc3c2O)c1 (centres undefined) returned mHTT CaM bind 52* and Pf apPOL block -6.
For COc1ccc(Cl)cc1NC(=O)CSc1nccn1-c1cccc(C)c1C the results were mHTT CaM bind 56* and Pf apPOL block 4.
Screening O=Cc1csc(Cn2cnc([N+](=O)[O-])n2)c1 returned mHTT CaM bind -5.
For COc1ccccc1C=C1Oc2c(ccc3c2CN(Cc2cccnc2)CO3)C1=O the results were mHTT CaM bind 42 and Pf apPOL block -28.
For COc1cc([N+](=O)[O-])ccc1NC(=O)COc1ccc(Cl)cc1C the results were mHTT CaM bind 0 and Pf apPOL block -6.
Screening COc1ccc(-c2nc3n(n2)C(c2ccc(OC)cc2)C2=C(CCCC2=O)N3)cc1 (centres undefined) returned mHTT CaM bind 47 and Pf apPOL block -1.
Screening COc1ccc(OC)c(NS(=O)(=O)c2cccc3ccccc23)c1 returned mHTT CaM bind -1 and Pf apPOL block -2.
Screening COc1ccc(C)cc1NC(=O)c1sc2nc(C)nc(N3CCCCC3)c2c1C returned mHTT CaM bind -7 and Pf apPOL block -3.
COc1cc(C2Oc3ccccc3C3CC(c4cccs4)=NN32)cc(OC)c1O (centres undefined) was read as mHTT CaM bind 47 and Pf apPOL block 8.
CCC(Oc1ccccc1)C(=O)Nc1ccc(I)cc1 (centres undefined) was read as mHTT CaM bind -11 and Pf apPOL block 0.
`Cc1ccc(NC2=C(n3nnc4ccccc43)C(=O)c3ccccc3C2=O)cc1` gave mHTT CaM bind 52* and Pf apPOL block 3.
`Clc1cccc(CN2CCc3nc(N4CCN(c5ccccc5)CC4)ncc3C2)c1` gave mHTT CaM bind 25 and Pf apPOL block 2.
For COc1cccc(NC(=O)c2cc(C(C)C)n3nccc3n2)c1 the results were mHTT CaM bind -45 and Pf apPOL block 3.
For CC(=O)NC(c1cccc(Cl)c1)c1cc(Cl)c2cccnc2c1O (centres undefined) the results were mHTT CaM bind 100* and Pf apPOL block -3.
CCN(CC)CCC(c1cc(OC)c(OC)c(OC)c1)c1c(OC)cc(OC)c2c1OC(=O)CC2c1ccc(N(C)C)cc1 (centres undefined) was read as mHTT CaM bind 69* and Pf apPOL block -6.
`COc1ccc(C)cc1Nc1nc(C)nc2sc(C)cc12` gave mHTT CaM bind -7 and Pf apPOL block -18.
`O=S(=O)(NCc1ccc(Cl)cc1)c1cccs1` gave mHTT CaM bind -13 and Pf apPOL block 1.
For O=C(O)CN1CC2([N+](=O)[O-])C=CCC([N+](=O)[O-])(C1)C2 (centres undefined) the results were mHTT CaM bind -6 and Pf apPOL block -5.
CC1=NN(C(=N)N)C(=O)C1 was read as mHTT CaM bind -3.
Cc1ccc(S(=O)(=O)Nc2ccccn2)cc1 was read as mHTT CaM bind -8 and Pf apPOL block -8.
`COC(=O)c1ccc(OCC2c3cc(OC)c(OC)cc3CCN2C(=O)c2cccc(Cl)c2)cc1` (centres undefined) gave mHTT CaM bind 36 and Pf apPOL block 1.
Screening COC(=O)c1ccc(C(=O)N(CCn2cccn2)c2nc3c(C)cc(C)cc3s2)cc1 returned mHTT CaM bind 100* and Pf apPOL block -4.
`Cc1nc(N)sc1-c1csc(Nc2ccccc2)n1` gave mHTT CaM bind 89* and Pf apPOL block 0.
O=C(NC1CCN(c2ccccc2C(=O)N2CCCC2)CC1)c1ccccc1 was read as mHTT CaM bind 12 and Pf apPOL block -1.
For Cc1[nH]nc2c1C(c1ccccc1)C(C#N)=C(N)O2 (centres undefined) the results were Pf apPOL block 0.
`CS(=O)(=O)Nc1cc(C(F)(F)F)ccc1Oc1ccc2c(c1)OCO2` gave mHTT CaM bind 6.
`COc1cc2c(cc1OC)C(SC)=NC(C)(C)C2` gave mHTT CaM bind -1 and Pf apPOL block 95*!.
`CN1c2ccccc2C(C)(C)C12C=Cc1cc([N+](=O)[O-])ccc1O2` (centres undefined) gave mHTT CaM bind -4 and Pf apPOL block -6.
For CN(C)CCN(C)CC1CCCCC1 the results were mHTT CaM bind 0 and Pf apPOL block -2.
Nc1ccc(-c2nc3ccccc3n2CCCOc2ccccc2)cc1 was read as mHTT CaM bind 51* and Pf apPOL block 12.
CC(C)CCN1COc2ccc3c4c(oc3c2C1)C(=O)c1ccccc1C4=O was read as mHTT CaM bind 74* and Pf apPOL block 12.
O=C(Nc1ccc(N2CCCC2)cc1)c1ccccc1[N+](=O)[O-] was read as mHTT CaM bind 84* and Pf apPOL block -6.
O=C(c1ccc(N2CCNC(c3ccccc3)C2)nc1)N1CCc2ccccc2C1 (centres undefined) was read as mHTT CaM bind 71* and Pf apPOL block -6.
`COC(=O)c1ccc(S(=O)(=O)N2CCCN(c3nc4ccc(Cl)cc4s3)CC2)n1C` gave Pf apPOL block -11.
CCc1cc(C2CCCN2C(=O)Cc2ccc(Cl)cc2)on1 (centres undefined) was read as mHTT CaM bind -2 and Pf apPOL block -1.
`CN(Cc1ccccc1)S(=O)(=O)c1cc(C(=O)Nc2cc(Cl)cc(Cl)c2)ccc1F` gave mHTT CaM bind -6 and Pf apPOL block 23.
`CCCCCCn1c(SCC(O)CO)nc2c1c(=O)[nH]c(=O)n2C` (centres undefined) gave mHTT CaM bind 5 and Pf apPOL block 3.
`Cc1cccc2nc(CSc3n[nH]c(N)n3)cc(=O)n12` gave mHTT CaM bind 2 and Pf apPOL block 52*.
`COc1ccc(C(=O)Nc2ccccc2C(N)=O)cc1` gave mHTT CaM bind 6 and Pf apPOL block -2.
Screening COC(=O)C1CN(CCc2ccccc2)CCS(=O)(=O)N1Cc1ccc(C(F)(F)F)cc1 (centres undefined) returned mHTT CaM bind 77* and Pf apPOL block -1.
Screening Cc1cc(C)cc(S(=O)(=O)N2CCCC(C)(C(=O)NCc3ccccc3)C2)c1 (centres undefined) returned mHTT CaM bind 41 and Pf apPOL block -7.
For CCOC(=O)CNC(=O)N1CCCn2nc(-c3cccc(OC)c3)cc2C1 the results were mHTT CaM bind 4 and Pf apPOL block -9.
For Cc1c(N=c2scc(-c3ccc(Cl)cc3)n2Cc2ccco2)c(=O)n(-c2ccccc2)n1C the results were mHTT CaM bind 60* and Pf apPOL block 0.
For COc1ccc(CNC(=O)Cn2nc3c(c2NC(=O)Cc2cccs2)CSC3)cc1 the results were mHTT CaM bind 66* and Pf apPOL block 42.
For COc1cccc2sc(Nc3nnc(-c4cccs4)o3)nc12 the results were mHTT CaM bind 76* and Pf apPOL block -265.
Screening COc1cccc(CNC(=O)N2CCN(C3=CC4=NC(C)CN4C=N3)CC2)c1 (centres undefined) returned mHTT CaM bind 5 and Pf apPOL block 0.
For CCCn1cc(S(=O)(=O)Nc2cc(C)ccc2F)c2cccnc21 the results were mHTT CaM bind 4 and Pf apPOL block 8.
Screening Clc1ccc(Cn2cnc(Cl)c2Cl)cc1Cl returned mHTT CaM bind 73* and Pf apPOL block -6.
`CCc1nc(-c2cccnc2N2CCCC(C(=O)NCCOC)C2)no1` (centres undefined) gave mHTT CaM bind 2 and Pf apPOL block -2.
